CYP2C19 inhib = blocks human cytochrome P450 2C19; 96,000 tested, 21% active; CYP2C19 Supersomes, luciferin-H EGE luminescence, 30 min; inhibition, % at 5 µM; P33261;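 active means CYP2C19 inhibition above a set limit at 5 µM in the primary screen, cut at about 50% in these data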
CYP2C19 act = cytochrome P450 2C19 (human) activation; 96,000 tested, under 10 active; AID 1025; activation factor at 5 µM; P33261; recombinant CYP2C19, luciferin-H EGE luminescence; active compounds read high; 0 = fully inhibited enzyme, 1 = untreated enzyme;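 active means activation factor of at least 2 at 5 µM in the primary screen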
CYP2C9 inhib = inhibitors of human CYP2C9; P11712; CYP2C9 Supersomes, luciferin-H conversion, luminescence; inhibition, % at 5 µM; 96,000 tested, 20% active;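 active means blocking of liver enzyme CYP2C9 beyond about 50% at 5 µM, limit read from the data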
Target sequence (P11712 whole entry, looked up): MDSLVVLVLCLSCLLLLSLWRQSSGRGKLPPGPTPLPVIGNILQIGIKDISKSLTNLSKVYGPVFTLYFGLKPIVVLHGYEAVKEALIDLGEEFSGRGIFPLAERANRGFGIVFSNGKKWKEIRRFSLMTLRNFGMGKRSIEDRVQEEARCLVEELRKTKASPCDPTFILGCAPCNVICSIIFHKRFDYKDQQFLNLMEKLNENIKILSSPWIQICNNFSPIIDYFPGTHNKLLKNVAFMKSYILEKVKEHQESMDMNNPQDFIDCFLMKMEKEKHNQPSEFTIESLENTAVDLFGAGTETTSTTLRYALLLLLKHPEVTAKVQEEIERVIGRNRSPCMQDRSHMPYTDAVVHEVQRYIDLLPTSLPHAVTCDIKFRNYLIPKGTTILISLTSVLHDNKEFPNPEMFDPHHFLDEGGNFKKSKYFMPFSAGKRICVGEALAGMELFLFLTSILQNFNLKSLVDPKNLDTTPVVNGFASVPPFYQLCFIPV
CYP2C9 activ = increases human cytochrome P450 2C9 activity; P11712; recombinant CYP2C9, luciferin-H conversion, luminescence; active compounds read high; factor 1 = untreated enzyme, 0 = blocked; activation factor at 5 µM; 96,000 tested, 1.4% active; AID 1024;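 active means activation factor of 2 or more for CYP2C9 at a 5 µM dose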
Cav32 inh = human Cav3.2 channel inhibition, primary screen. O95180. Cav3.2-expressing cells, Fluo-4 calcium fluorescence FDSS; active compounds read low. B-score at 10 µM. 100,000 tested, 4% active. AID 449739;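 active means single-dose well whose peak fluorescence ratio is a statistical outlier from its plate by either plate-standardised score or position-corrected B-score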
Numbers stand for hits; - = inactive; . = no result given. Compounds with a hit are over-represented: about 27% of the library has one in this group of screens.

SMILES	CYP2C19 inhib	CYP2C19 act	CYP2C9 inhib	CYP2C9 activ	Cav32 inh
COc1ccc(C(=O)Nc2ccc3oc(-c4cccc(Cl)c4)cc(=O)c3c2O)cc1	.	.	.	.	-
COc1ccc(NC(=O)NCCCN2CCCC2=O)c(OC)c1	54	-	-	-	.
Cc1ccc2nc3c(cc(C#N)c(=O)n3CC3CCCO3)c(=O)n2c1 (stereo unspecified)	-	-	-	-	-
Cc1ccc(C(=O)NCc2ccc(Cl)c(Cl)c2)o1	84	-	-	-	-
COc1ccc(-c2noc(C(C)n3nc(C)c([N+](=O)[O-])c3C)n2)cc1OC (stereo unspecified)	-	-	59	-	-
N#Cc1c(-c2ccco2)cc(C2CC2)nc1N	63	-	-	-	-
Cc1nn(-c2ccccc2)c2sc(C(=O)N3CCCCC3)cc12	-	-	-	-	-
COC(=O)C[C@H]1c2cc(F)ccc2S(=O)(=O)N1Cc1ccccc1	.	.	.	.	-
Cc1ccc(C(=O)O/N=C\c2ccc(N3CCCCC3)c([N+](=O)[O-])c2)cc1	-	-	61	-	-
CC(C)(C)C(=O)CNS(=O)(=O)c1ccc(S(=O)(=O)NC2CCCC2)cc1	89	-	-	-	-
O=C(CCn1c(=O)sc2ccccc21)Nc1nccs1	84	-	-	-	-
COc1cc(/C=N/N(C)c2ccccc2)ccc1O	82	-	74	-	-
Cc1c(C)[n+](=O)c(-c2ccco2)c(C)n1[O-]	-	-	-	-	-
CCc1nc(N2CCN(C(=O)c3ccco3)CC2)c2oc3ccccc3c2n1	95	-	92	-	-
O=c1c2c(-c3ccco3)csc2nc(SCc2cn3cccnc3n2)n1-c1ccccc1	53	-	97	-	-4.4
Cc1cc(NC(=O)CSc2nc(-c3ccc(F)cc3)cs2)no1	-	-	-	-	-
CC(C)[C@H](N)c1nnc(SC/C=C/c2ccccc2)o1	82	-	-	-	-
CCC(=O)N1CCN(c2ccccc2NC(=O)Cc2ccccc2)CC1	59.1	-	-	-	-4.98
CCc1ccc(NC2=NCC(=O)N2Cc2ccc3c(c2)OCO3)cc1	-	-	58	-	-
CC[C@@H]1CC=C[C@H]2[C@H]1C(=O)N(Cc1ccccc1)[C@H]2c1ccc(OC)c(Cl)c1	.	.	.	.	-
O=C(CSc1nc(Cc2ccccc2)nc2ccccc12)c1ccc2c(c1)OCCO2	-	-	89	-	-
O=C(CCN1C(=O)c2ccccc2C1=O)NC1=NCCS1	-	-	-	-	-
CC1(c2nnc(-c3cccc(Cl)c3)o2)CC(c2cccc(Cl)c2)=NO1 (stereo unspecified)	.	.	.	.	-
O=S(=O)(c1cccc(NC(=S)Nc2ccc(Br)cc2Cl)c1)N1CCOCC1	-	-	-	-	-
COc1ccc(Cc2nnc(SCC(=O)c3ccccc3)o2)cc1	77	-	79	-	-
SMILES	CYP2C19 inhib	CYP2C19 act	CYP2C9 inhib	CYP2C9 activ	Cav32 inh
CCCCCC1CC(CC#CCN2CCOCC2)C(=O)O1 (stereo unspecified)	.	.	.	.	-
COc1cc(C(=O)NCCC2=CCCCC2)cc(OC)c1OC	75.4	-	-	-	-
Clc1cccc(CSc2nnc(-c3c[nH]c4ccccc34)o2)c1	-	-	-	-	-
Cc1[nH]nc(-c2ccc(OCc3cnn(-c4ccccc4)c3)cc2O)c1Oc1ccccc1F	-	-	-	-	-
CCOC(=O)C1CCN(S(=O)(=O)c2ccc(OCC)cc2)CC1	94	-	-	-	-
C=CCSc1nnc(NC(=O)c2ccc(Cl)nc2)s1	-	-	-	-	-
N/C(=N\OC(=O)C(c1ccccc1)c1ccccc1)c1ccccn1	.	.	.	.	-
CCOC(=O)C(CC)n1nc(C)n2c(cc3sccc32)c1=O (stereo unspecified)	-	-	-	-	-
CCN1CCC(C(=O)NC2CCCC2)(N(Cc2cccs2)C(=O)Cn2nnc3ccccc32)CC1	-	-	-	-	.
CCCNC(=S)N1CCC(NC(=O)C2CCCCC2)CC1	-	-	-	-	-
COc1ccc(C(=O)CSc2nnc(Cc3ccccc3)o2)cc1	-	-	-	-	-
CCOc1ccc(-c2nc(CSCC(=O)NCCN3CCOCC3)c(C)o2)cc1	-	-	-	-	-
COc1cc(S(=O)(=O)NCc2cccnc2)c(OC)cc1Br	-	-	-	-	-
CCCOc1ccccc1-n1sc2c(c1=S)-c1cc(OC)cc3c1N(C(=O)C3=O)C2(C)C	62	-	80	-	-
CCOC(=O)C(C(=O)NCc1cccc(OC)c1)c1ncc(C(F)(F)F)cc1Cl (stereo unspecified)	-	-	-	-	-
C=CCNS(=O)(=O)c1ccc2nsnc2c1	-	-	-	-	-
CC(C)n1c(-c2ccco2)csc1=Nc1cccnc1	65	-	60	-	-5.2
N#Cc1ccc(OCc2nnc(SCC(=O)c3ccccc3)n2-c2ccccc2)cc1	.	.	.	.	-
COc1ccc(CCNC(=O)N2c3ccccc3Sc3ccccc32)cc1	.	.	.	.	-5.9
COc1ccc(C2Nc3ccccc3C(=O)N2c2ccc(C)cc2)cc1Cn1cc([N+](=O)[O-])cn1 (stereo unspecified)	-	-	89.9	-	-
CCN(CC)C(=O)N1CCN(S(=O)(=O)c2ccc(C)c(C)c2)CC1	98	-	-	2.2	-
O=C(NCCCN=C1NS(=O)(=O)c2ccccc21)c1ccc(S(=O)(=O)N2CCOCC2)cc1	-	-	-	-	-
O=C(NCc1ccccn1)C1CCCN(S(=O)(=O)c2cccc3nsnc23)C1 (stereo unspecified)	-	-	-	-	-
Cc1cc(=O)[nH]c(SCC(=O)Nc2cccc3ccccc23)c1C#N	-	-	86	-	-
CC1CCCC(C)N1C(=O)Cn1c(=O)sc2ccccc21 (stereo unspecified)	67	-	-	-	-
SMILES	CYP2C19 inhib	CYP2C19 act	CYP2C9 inhib	CYP2C9 activ	Cav32 inh
COc1ccc(NS(=O)(=O)c2ccc(NC(=O)c3cnn4c(C(F)F)cc(-c5ccc(C)cc5)nc34)cc2)cc1	-	-	60	-	-
Cc1ccc(C(=O)NC(C)(COc2nonc2C)COc2nonc2C)cc1	93.7	-	72.0	-	-
O=C(NC1CCCCC1)c1ccc(CN2CCOCC2)cc1	-	-	-	-	-
CN(NC(=O)c1ccc(Cl)cc1)c1nc(-c2ccccc2)nnc1C(F)(F)F	-	-	-	-	.
COc1ccc(CCNC(=O)C2CCCN(Cc3nc(-c4ccccc4C)oc3C)C2)cc1OC (stereo unspecified)	-	-	-	-	.
CCNc1nc(SC(C)C(=O)Nc2ccccc2)nc(N2CCOCC2)n1 (stereo unspecified)	-	-	56	-	-
O=C(NC1CCCCC1)N1CCCC(c2nc(-c3ccc(S(=O)(=O)N4CCCC4)cc3)no2)C1 (stereo unspecified)	-	-	-	-	-

Assay outcomes: PubChem, several laboratories
